Data on 16 compounds can be found in ChEMBL document CHEMBL1961873, “Compounds: GSK PKIS; Assays: Nanosyn kinase panel” (2012).

Test [1] has as its system Proto-oncogene tyrosine-protein kinase receptor Ret (Homo sapiens), P07949 [Y791F]. The settings on record: at 1 µM.
Test [2] deals with Macrophage-stimulating protein receptor (Homo sapiens) (UniProt Q04912). As to conditions: at 0.1 µM.
Test [3] has the same target. As to conditions: at 1 µM.
The target in test [4] is Proto-oncogene tyrosine-protein kinase ROS (Homo sapiens) (UniProt P08922). The settings on record: at 0.1 µM.
Proto-oncogene tyrosine-protein kinase ROS (Homo sapiens), sequence (P08922 whole entry): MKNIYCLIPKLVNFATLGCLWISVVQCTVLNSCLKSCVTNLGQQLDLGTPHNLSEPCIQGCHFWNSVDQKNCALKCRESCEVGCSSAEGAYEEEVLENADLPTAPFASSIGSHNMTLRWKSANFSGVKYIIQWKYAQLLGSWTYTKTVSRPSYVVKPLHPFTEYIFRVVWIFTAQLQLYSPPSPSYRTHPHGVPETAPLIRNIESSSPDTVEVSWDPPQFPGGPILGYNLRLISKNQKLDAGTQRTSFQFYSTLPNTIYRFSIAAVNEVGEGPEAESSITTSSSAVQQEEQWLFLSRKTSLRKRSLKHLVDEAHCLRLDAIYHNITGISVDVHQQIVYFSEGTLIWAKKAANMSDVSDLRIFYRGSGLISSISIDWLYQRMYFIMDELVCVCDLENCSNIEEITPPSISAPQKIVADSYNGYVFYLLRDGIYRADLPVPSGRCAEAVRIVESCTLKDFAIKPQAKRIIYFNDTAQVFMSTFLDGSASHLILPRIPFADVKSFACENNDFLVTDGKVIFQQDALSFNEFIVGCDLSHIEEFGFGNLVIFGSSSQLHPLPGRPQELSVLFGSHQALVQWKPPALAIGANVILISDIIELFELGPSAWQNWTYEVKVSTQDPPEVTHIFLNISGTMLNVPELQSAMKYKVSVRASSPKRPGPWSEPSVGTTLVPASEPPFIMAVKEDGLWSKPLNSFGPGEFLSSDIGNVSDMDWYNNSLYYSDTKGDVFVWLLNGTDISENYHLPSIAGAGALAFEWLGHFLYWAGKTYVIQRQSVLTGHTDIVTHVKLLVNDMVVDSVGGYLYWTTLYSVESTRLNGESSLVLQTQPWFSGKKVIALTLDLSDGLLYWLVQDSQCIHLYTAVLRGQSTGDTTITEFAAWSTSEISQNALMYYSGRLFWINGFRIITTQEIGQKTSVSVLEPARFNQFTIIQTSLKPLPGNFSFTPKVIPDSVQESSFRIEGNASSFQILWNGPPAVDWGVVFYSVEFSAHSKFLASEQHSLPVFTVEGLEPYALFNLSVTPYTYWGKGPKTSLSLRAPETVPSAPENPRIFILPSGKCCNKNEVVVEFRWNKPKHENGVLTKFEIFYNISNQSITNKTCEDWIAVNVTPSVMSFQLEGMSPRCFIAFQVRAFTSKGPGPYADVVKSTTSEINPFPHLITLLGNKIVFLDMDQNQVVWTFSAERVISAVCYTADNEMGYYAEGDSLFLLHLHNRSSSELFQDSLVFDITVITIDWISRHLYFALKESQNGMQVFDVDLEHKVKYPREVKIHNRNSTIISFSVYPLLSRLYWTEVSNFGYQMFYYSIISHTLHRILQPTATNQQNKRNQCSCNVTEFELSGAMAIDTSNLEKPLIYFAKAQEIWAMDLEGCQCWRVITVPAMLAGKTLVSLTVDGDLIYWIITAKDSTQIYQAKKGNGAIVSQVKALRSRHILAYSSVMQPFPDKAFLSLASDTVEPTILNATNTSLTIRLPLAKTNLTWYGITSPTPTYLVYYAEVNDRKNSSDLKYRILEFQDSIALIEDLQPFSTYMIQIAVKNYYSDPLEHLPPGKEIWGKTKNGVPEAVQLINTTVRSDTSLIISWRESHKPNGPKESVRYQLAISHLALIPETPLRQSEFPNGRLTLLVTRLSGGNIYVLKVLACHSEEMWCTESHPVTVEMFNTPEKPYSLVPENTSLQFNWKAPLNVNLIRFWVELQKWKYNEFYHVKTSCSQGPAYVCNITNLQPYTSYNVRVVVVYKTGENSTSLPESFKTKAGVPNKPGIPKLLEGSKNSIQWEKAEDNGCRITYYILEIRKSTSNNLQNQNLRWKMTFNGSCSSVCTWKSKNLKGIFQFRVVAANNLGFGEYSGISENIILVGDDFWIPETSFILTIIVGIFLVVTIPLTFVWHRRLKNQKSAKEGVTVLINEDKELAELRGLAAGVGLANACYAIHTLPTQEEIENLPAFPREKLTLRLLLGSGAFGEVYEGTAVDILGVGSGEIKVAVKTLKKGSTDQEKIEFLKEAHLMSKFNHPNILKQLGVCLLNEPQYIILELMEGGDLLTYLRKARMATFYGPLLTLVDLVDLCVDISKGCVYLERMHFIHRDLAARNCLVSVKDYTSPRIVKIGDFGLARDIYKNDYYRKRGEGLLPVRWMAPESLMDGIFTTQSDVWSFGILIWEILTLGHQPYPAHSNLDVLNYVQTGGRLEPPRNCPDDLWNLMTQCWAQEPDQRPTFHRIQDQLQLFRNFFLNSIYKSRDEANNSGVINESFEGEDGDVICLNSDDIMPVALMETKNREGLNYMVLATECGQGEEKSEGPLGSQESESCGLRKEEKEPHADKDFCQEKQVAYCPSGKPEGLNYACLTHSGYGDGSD
Test [5] has the same target. As to conditions: at 1 µM.
Test [6] concerns the target Proto-oncogene tyrosine-protein kinase Src (Homo sapiens) (UniProt P12931). As to conditions: at 0.1 µM.
The target is the same in test [7]. As to conditions: at 1 µM.
Test [8] concerns the target Tyrosine-protein kinase Srms (Homo sapiens) (UniProt Q9H3Y6). As to conditions: at 0.1 µM.
Test [9] shares this target. As to conditions: at 1 µM.
For test [10], the target named is Tyrosine-protein kinase SYK (Homo sapiens) (UniProt P43405). The settings on record: at 0.1 µM.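 Further: reported percentages are mean inhibition values for SYK.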

Where “and” joins values, the source holds several entries; their conditions need not be identical. Equal values may be shown once.

Proto-oncogene tyrosine-protein kinase Src (Homo sapiens), sequence (P12931 2-536 limits assumed): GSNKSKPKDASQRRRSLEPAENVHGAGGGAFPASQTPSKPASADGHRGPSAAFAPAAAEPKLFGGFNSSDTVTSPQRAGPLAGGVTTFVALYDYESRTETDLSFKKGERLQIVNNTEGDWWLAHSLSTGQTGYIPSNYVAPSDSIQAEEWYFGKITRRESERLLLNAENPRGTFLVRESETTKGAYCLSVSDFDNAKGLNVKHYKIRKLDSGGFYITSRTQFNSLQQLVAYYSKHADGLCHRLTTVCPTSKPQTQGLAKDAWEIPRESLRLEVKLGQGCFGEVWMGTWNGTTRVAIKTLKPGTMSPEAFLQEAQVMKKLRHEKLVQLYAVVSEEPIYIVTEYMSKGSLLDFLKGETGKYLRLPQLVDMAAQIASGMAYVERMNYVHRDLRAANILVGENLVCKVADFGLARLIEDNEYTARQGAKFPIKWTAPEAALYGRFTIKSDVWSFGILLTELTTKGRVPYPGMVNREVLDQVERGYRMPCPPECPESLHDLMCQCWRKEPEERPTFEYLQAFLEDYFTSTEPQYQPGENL
Macrophage-stimulating protein receptor (Homo sapiens), sequence (Q04912 25-304 limits assumed): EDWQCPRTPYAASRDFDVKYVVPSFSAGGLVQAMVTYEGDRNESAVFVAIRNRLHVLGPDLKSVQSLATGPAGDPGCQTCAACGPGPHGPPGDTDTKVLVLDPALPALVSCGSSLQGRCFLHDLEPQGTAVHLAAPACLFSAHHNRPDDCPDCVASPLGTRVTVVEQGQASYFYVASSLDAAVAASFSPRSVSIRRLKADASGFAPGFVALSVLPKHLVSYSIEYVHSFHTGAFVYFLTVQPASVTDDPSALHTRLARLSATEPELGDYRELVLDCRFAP
Macrophage-stimulating protein receptor (Homo sapiens), sequence (Q04912 310-1400 limits assumed): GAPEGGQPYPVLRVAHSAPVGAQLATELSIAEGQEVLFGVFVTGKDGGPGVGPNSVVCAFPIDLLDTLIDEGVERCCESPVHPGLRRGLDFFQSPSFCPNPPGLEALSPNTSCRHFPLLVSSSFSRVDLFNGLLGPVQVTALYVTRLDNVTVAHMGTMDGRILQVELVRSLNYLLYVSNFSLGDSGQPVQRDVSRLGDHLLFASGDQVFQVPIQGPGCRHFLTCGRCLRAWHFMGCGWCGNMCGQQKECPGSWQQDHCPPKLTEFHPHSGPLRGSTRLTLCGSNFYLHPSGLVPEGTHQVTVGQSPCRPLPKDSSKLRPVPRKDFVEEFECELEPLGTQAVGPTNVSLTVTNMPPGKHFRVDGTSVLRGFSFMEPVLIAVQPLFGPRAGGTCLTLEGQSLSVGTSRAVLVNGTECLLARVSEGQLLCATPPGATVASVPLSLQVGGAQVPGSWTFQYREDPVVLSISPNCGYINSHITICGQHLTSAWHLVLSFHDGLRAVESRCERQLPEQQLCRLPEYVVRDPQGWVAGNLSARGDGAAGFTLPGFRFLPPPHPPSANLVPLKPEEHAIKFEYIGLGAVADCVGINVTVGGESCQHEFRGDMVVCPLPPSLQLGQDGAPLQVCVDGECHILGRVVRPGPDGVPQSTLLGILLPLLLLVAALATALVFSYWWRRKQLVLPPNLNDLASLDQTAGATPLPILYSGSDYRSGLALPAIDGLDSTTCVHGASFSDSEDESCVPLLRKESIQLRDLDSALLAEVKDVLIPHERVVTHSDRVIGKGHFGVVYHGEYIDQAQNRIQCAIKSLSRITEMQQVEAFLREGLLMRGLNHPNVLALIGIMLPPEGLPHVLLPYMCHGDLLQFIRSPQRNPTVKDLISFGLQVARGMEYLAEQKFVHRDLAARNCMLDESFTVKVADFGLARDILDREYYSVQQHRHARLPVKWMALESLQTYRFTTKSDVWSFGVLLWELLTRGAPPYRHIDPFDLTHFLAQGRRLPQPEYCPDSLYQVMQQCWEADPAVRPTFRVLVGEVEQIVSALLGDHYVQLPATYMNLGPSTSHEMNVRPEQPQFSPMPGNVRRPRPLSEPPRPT
Tyrosine-protein kinase Srms (Homo sapiens), sequence (Q9H3Y6 whole entry): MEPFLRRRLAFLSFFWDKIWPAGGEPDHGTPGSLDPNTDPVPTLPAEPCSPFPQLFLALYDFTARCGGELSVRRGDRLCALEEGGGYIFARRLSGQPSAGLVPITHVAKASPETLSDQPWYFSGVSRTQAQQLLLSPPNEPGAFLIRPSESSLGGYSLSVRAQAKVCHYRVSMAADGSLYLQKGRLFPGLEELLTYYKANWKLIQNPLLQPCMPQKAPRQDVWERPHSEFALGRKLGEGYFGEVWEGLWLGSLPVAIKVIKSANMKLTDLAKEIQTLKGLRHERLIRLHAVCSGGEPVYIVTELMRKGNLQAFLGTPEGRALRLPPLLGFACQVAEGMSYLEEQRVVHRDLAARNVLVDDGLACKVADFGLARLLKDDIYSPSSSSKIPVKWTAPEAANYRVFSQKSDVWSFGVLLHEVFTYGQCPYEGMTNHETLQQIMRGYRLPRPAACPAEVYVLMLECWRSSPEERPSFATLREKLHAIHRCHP

One may read the inhibition as the relative decrease from the control value, in per cent. Turning to `COc1ccc(-c2nn3ncccc3c2-c2ccnc(Nc3ccc(F)c(F)c3)n2)cc1`, the inhibition in test [1] stood at 19.1%; in test [2] it was 1.18%; in test [3], 2.96%; in test [4] it was 6.57%; in test [5], 9.74%; in test [6] it was 3.58%. The inhibition was 19.4% in [7], -2.81% in test [8], 1.37% in test [9] and -2.45% in test [10].

Turning to `COc1cc(N2CCN(C(C)C)CC2)ccc1Nc1nc(Nc2cccc(F)c2C(=O)O)c2cc[nH]c2n1`, the inhibition in [1] is 11.6%; in test [2] it was 0.36%; in test [3] it was 2.96%; in test [4], 13.8%; in [5], 54.7%; in test [6], -3.89%. Also, the inhibition was 8.5% in test [7], -1.76% in test [8], 5.01% in test [9] and -4.66% in test [10].

Regarding `CNC(=O)c1ncccc1Nc1nc(Nc2cc3c(cc2OC)CCCN3C(=O)CN(C)C)nc2[nH]ccc12`, the inhibition in test [1] is 27.1%; in test [2], -2.25%; in [3], 6.45%; in [4], 83.4%; in [5], 87.7%; in test [6] it was 0.68%. The inhibition in test [7] is 8.9%; in test [8], 0.09%; in test [9], -0.71%; in [10], -1.3%.

On to `CN(C)CCNC(=O)Nc1ccc(N(C)c2ccnc(Nc3ccc(CS(C)(=O)=O)cc3)n2)cc1`, for which the inhibition is 23.3% in test [1]; 3.87% in test [2]; 7.76% in [3]; 15.3% in test [4]; 78% in test [5]; 4.55% in [6]. Besides, the inhibition in [7] was 14.4%; in test [8] it was -2.02%; in test [9] it was -0.56%; in [10] it was -4.06%.

For `CC(C)c1ccc(-c2cc(-c3c[nH]nc3-c3ccccn3)ccn2)cc1`, the inhibition in test [1] is 4.31%; in [2], -5.99%; in test [3], 3.62%; in [4], 2.06%; in [5] it was 1.81%; in [6] it was 1.53%. Moreover, the inhibition was 0.23% in [7], 0.28% in [8], -0.57% in [9] and 2.53% in test [10].

Turning to `CN(c1ccc(NC(=O)NCCN2CCOCC2)cc1)c1ccnc(Nc2ccc(CS(C)(=O)=O)cc2)n1`, the inhibition was 73.6% in [1]; 4.51% in [2]; 15.6% in [3]; 9.47% in test [4]; 43.5% in test [5]; 4.5% in [6]. The inhibition was 18.4% in test [7], -1.89% in test [8], 1.22% in test [9] and -3.19% in [10].

With `CCn1c(-c2nonc2N)nc2cncc(C(=O)NCCNC)c21`, the inhibition in test [1] is 12.2%; in [2], 1.51%; in test [3] it was 1.07%; in test [4], 3.34%; in test [5] it was 14%; in [6] it was 8.77%. Besides, the inhibition in [7] was 6.62%; in [8], -2.48%; in test [9], -2.36%; in [10], -1.48%.

Take `CCS(=O)(=O)c1ccc(OC)c(Nc2ncc(-c3cccc(C(C)=O)c3)o2)c1`: the inhibition was 39.2% in [1]; -2.76% in [2]; 3.79% in test [3]; 3.34% in test [4]; 16.5% in test [5]; 16.3% in test [6]. The inhibition in [7] is 70.7%; in test [8] it was 0.94%; in [9], 17.7%; in [10], -5.14%.

With `Nc1ncnc2occ(-c3ccc(NC(=O)Nc4cc(C(F)(F)F)ccc4F)cc3)c12`, the inhibition is 85.5% and 86.1% in [1]; 6.58% and -2.93% in test [2]; 12.2% and 2.9% in test [3]; 4.91% and 3.1% in test [4]; 28.1% and 13.7% in test [5]; 10.1% and 1.77% in test [6]. In addition, the inhibition was 48.3% and 31.9% in [7]; 0.41% and -0.6% in [8]; 0.84% and 0.62% in [9]; -4.8% and -1.07% in test [10].

As for `COc1cccc(-n2ncc3c(N/N=C/c4ccc(C(=O)NCCN(C)C)cc4)ncnc32)c1`, the inhibition in test [1] amounted to 72.4%; in test [2] it was 28.8%; in test [3], 66.3%; in test [4], 11.2%; in test [5], 41.7%; in test [6] it was 65%. Further, the inhibition in test [7] is 89.7%; in test [8], 2.52%; in [9], 19.9%; in [10] it was -2.88%.

Take `Nc1nonc1-c1nc2cnccc2n1C1CC1`: the inhibition is 6.05% and 3.67% in test [1]; -0.62% and 3.72% in [2]; 9.46% and 1.74% in test [3]; 7.08% and 4.44% in [4]; 15.1% and 14.1% in test [5]; 3.78% and -1.17% in test [6]. In addition, the inhibition was 8.03% and 5.68% in test [7]; -1.43% and -0.81% in [8]; 0.98% and 0.04% in test [9]; 1.89% and -3.36% in [10].

For the compound `COc1cccc(Nc2nccc(-c3cnn4ncccc34)n2)c1`, the inhibition in [1] came to 24%; in [2], 6.23%; in [3] it was 15.1%; in test [4] it was 38.2%; in test [5] it was 71.1%; in test [6], 7.33%. Besides, the inhibition in test [7] is 41.6%; in test [8], 1.25%; in test [9], -1.9%; in [10], -0.98%.

On to `CCN1CCC(C(=O)Nc2n[nH]c3nnc(-c4cccc(F)c4F)cc23)CC1`, for which the inhibition is 3.53% in test [1]; 0.53% in test [2]; 0.25% in test [3]; -1.03% in test [4]; 3.74% in test [5]; -1.14% in [6]. Besides, the inhibition in test [7] is -2.38%; in test [8], 1.44%; in [9], 2.12%; in test [10], 0.98%.

Take `Fc1ccc(Nc2nccc(-c3c(-c4ccc(C(F)(F)F)cc4)nn4ncccc34)n2)cc1F`: the inhibition in test [1] is 4.13%; in [2], -2.05%; in test [3], 4.5%; in test [4], 6.56%; in test [5] it was 8.15%; in [6], -0.44%. Also, the inhibition in test [7] is 6.45%; in test [8] it was 0.3%; in [9] it was -1.61%; in test [10] it was -5.43%.

As to `O=C1Nc2ccccc2/C1=C1\CCc2cc(O)ccc21`, the inhibition is 64.6% in [1]; 5.94% in test [2]; 2.23% in test [3]; 10.8% in test [4]; 18.6% in test [5]; -0.52% in test [6]. The inhibition is 15.2% in [7], -1.04% in test [8], -4.06% in [9] and -8.61% in test [10].

With `COc1cc2c(cc1Nc1nc(Nc3cccc(F)c3C(N)=O)c3cc[nH]c3n1)N(C(=O)CN1CCN(C(C)C)CC1)CC2`, the inhibition is 6.08% in test [1]; -1.39% in test [2]; -1.15% in test [3]; 31.6% in test [4]; 73.7% in test [5]; 4.53% in test [6]. Further, the inhibition in [7] is 11.8%; in test [8] it was -1.09%; in [9], 0.82%; in test [10] it was 3.25%.
